According to PubChem BioAssay AID1159580 (chemical genetic matrix, 2015):
Hit rate of the full screen: of about 5,500 compounds, about 2,000 (36%) were called active. Another 18% or so got no clear call; they are omitted. Rule as the data show it: active = normalized growth mostly below about 0.91 (no sharp cut-off); inconclusive = no clear call, values can overlap the other calls; inactive = mostly above about 0.92. The list shows a part of the results.

Assay: chemical genetic growth profiling, strain panel (AID 1159580);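 also: tested at 20 µM; growth read once vehicle control cultures reached saturation at 30 °C; 1 = growth at the plate median or of vehicle wells; lower values mean less growth of the strain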
Conditions: S. cerevisiae deletion strains, growth OD

Measured: normalized growth

CC(C)CCCC(C)N (configuration not stated)
inactive: locus YAL021C, strain ccr4, hits give low values 1.03 | locus YAL026C, strain drs2, hits give low values 1.02 | locus YAL030W, strain snc1, hits give low values 1.02 | locus YBL061C, strain skt5, hits give low values 1.02 | locus YBR009C, strain hhf1, hits give low values 1.02 | locus YBR023C, strain chs3, hits give low values 1.03 | locus YBR171W, strain sec66, hits give low values 1.05 | locus YBR231C, strain swc5, hits give low values 1.02 | locus YBR279W, strain paf1, hits give low values 1.02 | locus YCL011C, strain gbp2, hits give low values 1.04 | locus YCL016C, strain dcc1, hits give low values 1.02 | locus YCL061C, strain MRC1, hits give low values 1.01 | locus YCL069W, strain vba3, hits give low values 1.03 | locus YCR088W, strain abp1, hits give low values 1.03 | locus YDL005C, strain med2, hits give low values 1.04 | locus YDL040C, strain nat1, hits give low values 1.02 | locus YDR001C, strain nth1, hits give low values 1.02 | locus YDR069C, strain doa4, hits give low values 1.04 | locus YDR137W, strain rgp1, hits give low values 0.99 | locus YDR159W, strain sac3, hits give low values 0.97 | locus YDR195W, strain ref2 1.03 | locus YDR297W, strain sur2, hits give low values 1.02 | locus YDR334W, strain swr1, hits give low values 1.03 | locus YDR335W, strain msn5, hits give low values 1.04 | locus YDR392W, strain spt3, hits give low values 0.963 | locus YEL003W, strain gim4, hits give low values 1.02 | locus YEL037C, strain rad23, hits give low values 1.04 | locus YEL061C, strain CIN8 (second series), hits give low values 1.01 | locus YER015W, strain faa2, hits give low values 1.02 | locus YER016W, strain bim1, hits give low values 1.05 | locus YER111C, strain swi4, hits give low values 1.04 | locus YER155C, strain BEM2 (second series), hits give low values 1.03 | locus YFR010W, strain ubp6, hits give low values 1.01 | locus YGL167C, strain pmr1, hits give low values 1.03 | locus YGL173C, strain kem1, hits give low values 1.01 | locus YGL227W, strain vid30, hits give low values 1.04 | locus YGL240W, strain doc1, hits give low values 0.983 | locus YGL253W, strain hxk2, hits give low values 1.04 | locus YHR013C, strain ard1, hits give low values 1.03 | locus YHR027C, strain rpn1, hits give low values 1.02 | locus YHR142W, strain chs7, hits give low values 1.05 | locus YJL092W, strain hpr5, hits give low values 1.02 | locus YJL095W, strain BCK1 (second series), hits give low values 1.03 | locus YJL115W, strain asf1, hits give low values 1.03 | locus YJL129C, strain trk1, hits give low values 1.04 | locus YJL154C, strain vps35, hits give low values 1.03 | locus YJL164C, strain tpk1, hits give low values 1.03 | locus YJL166W, strain qcr8, hits give low values 1.02 | locus YJL187C, strain SWE1, hits give low values 1.02 | locus YKL160W, strain elf1, hits give low values 1.03 | locus YKR026C, strain gcn3, hits give low values 1.02 | locus YKR091W, strain srl3, hits give low values 1.01 | locus YLL001W, strain dnm1, hits give low values 1 | locus YLL026W, hits give low values 1.01 | locus YLL041C, strain sdh2, hits give low values 1.03 | locus YLR027C, strain aat2, hits give low values 1.03 | locus YLR221C, strain rsa3, hits give low values 1.01 | locus YLR258W, strain gsy2, hits give low values 1.01 | locus YLR262C, strain YPT6 (second series), hits give low values 0.999 | locus YLR320W, strain mms22, hits give low values 0.977 | locus YLR342W, strain FKS1, hits give low values 1.03 | locus YLR357W, strain rsc2, hits give low values 1.06 | locus YLR370C, strain arc18, hits give low values 1.03 | locus YLR384C, strain iki3, hits give low values 1.03 | locus YML120C, strain ndi1, hits give low values 1.02 | locus YMR058W, strain fet3, hits give low values 1.01 | locus YMR125W, strain sto1, hits give low values 1.04 | locus YMR129W, hits give low values 1.02 | locus YMR205C, strain PFK2, hits give low values 1.01 | locus YMR231W, strain pep5, hits give low values 1.03 | locus YNL071W, strain lat1, hits give low values 1.03 | locus YNL209W, strain ssb2, hits give low values 1.03 | locus YNL248C, strain rpa49, hits give low values 1.07 | locus YNL322C, strain KRE1 (second series), hits give low values 1.04 | locus YNR049C, strain mso1, hits give low values 1.03 | locus YOR001W, strain rrp6, hits give low values 1.02 | locus YOR070C, strain gyp1, hits give low values 1.02 | locus YOR080W, strain dia2, hits give low values 1.03 | locus YOR083W, strain WHI5, hits give low values 0.968 | locus YOR106W, strain vam3, hits give low values 1.04 | locus YOR265W, strain rbl2, hits give low values 1.02 | locus YOR270C, strain vph1, hits give low values 1.14 | locus YOR290C, strain snf2, hits give low values 1.03 | locus YPL051W, strain arl3, hits give low values 1.02 | locus YPL078C, strain atp4, hits give low values 1.04 | locus YPL106C, strain sse1, hits give low values 1.05 | locus YPL240C, strain hsp82, hits give low values 1.03
